{"source": "paper PMC5540273", "about": "(PLoS ONE, 2017);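 further: KINOMEscan kinase panel screen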"}
{"tested_on": "MYLK", "conditions": "concentration: 1 μM, replicates: in singlicate; n = 1", "units": {"%Inh": "%"}}
{"smiles": "COc1ccc(Nc2nccc(N3CCC(NC(=O)C(C)c4ccc(Cl)cc4)CC3)n2)cc1", "note": "(stereo not drawn) [GSK1379812]", "%Inh": 4}
{"smiles": "CCc1ccc(-c2ccc3c(c2)-c2n[nH]cc2S(=O)(=O)N3C)cc1", "%Inh": 0}
{"smiles": "CC(=O)c1c(C)c2cnc(Nc3ccc(N4CCNCC4)cn3)nc2n(C2CCCC2)c1=O", "%Inh": 9}
{"smiles": "Cn1cncc1C(=O)NC1CCN(c2ccnc(Nc3ccc(F)cc3)n2)C1", "note": "(stereo not drawn) [GSK1379717]", "%Inh": 0}
{"smiles": "CNc1cc(-c2ccc3c(N)n[nH]c3c2)nc(N)n1", "note": "[GSK2224810]", "%Inh": 10}
{"smiles": "CN1c2ccc(-c3ccc(C(N)=O)cc3)cc2-c2[nH]ncc2S1(=O)=O", "%Inh": 73}
{"smiles": "COc1ccc(-c2coc3ccc(-c4nnc(C)o4)cc23)cc1", "%Inh": 0}
{"smiles": "Cc1ccc(NC(=O)Nc2ccccc2F)cc1-c1ccc(C(=O)Nc2ccncc2)cc1", "note": "[GSK1398477]", "%Inh": 23}
{"smiles": "O=C(Nc1n[nH]c2nc(-c3ccco3)c(Br)cc12)C1CCN(Cc2ccccc2)C1.O=C(O)[C@H](O)[C@@H](O)C(=O)O", "note": "(stereo not drawn) [SB-742034]", "%Inh": 3}
{"smiles": "FC(F)(F)c1ccccc1-c1cc(-c2c[nH]nc2-c2ccccn2)ccn1", "note": "[GW679396]", "%Inh": 8}
{"smiles": "COc1nccc(-c2c(-c3ccc(F)cc3)ncn2CCCN2CCOCC2)n1", "note": "[SB-282852]", "%Inh": 18}
{"smiles": "COc1cccc(CNC(=O)NC2CCN(c3ccnc(Nc4ccc(F)cc4)n3)C2)c1", "note": "(stereo not drawn) [GSK1379723]", "%Inh": 0}
{"smiles": "COC(=O)C(NC(=O)NC1CCN(c2ccnc(Nc3ccc(F)cc3)n2)C1)c1ccccc1", "note": "(stereo not drawn) [GSK1379712]", "%Inh": 12}
{"smiles": "CNCc1ccc2nc(NC(=O)c3ccc(C(C)(C)C)cc3)cn2c1", "%Inh": 24}
{"smiles": "Cc1ccc(NC(=O)Nc2ccc(Cl)cc2)cc1-c1ccc(C(=O)Nc2ccncc2)cc1", "note": "[GSK1398472]", "%Inh": 2}
{"smiles": "Cn1cncc1-c1cc2c(Nc3ccc(OCc4ccccc4)cc3)ncnc2cn1", "note": "[GW281179]", "%Inh": 9}
{"smiles": "Fc1ccc(-c2nc3n(c2-c2ccncc2)CCS3)cc1", "note": "[GI98581]", "%Inh": 12}
{"smiles": "COc1ccc(CSc2nnc(-c3ccc4ncsc4c3)o2)cc1C(F)(F)F", "%Inh": 0}
{"smiles": "Cc1ccc(NC(=O)Nc2ccccc2)cc1-c1ccc(C(=O)Nc2ccncc2)cc1", "note": "[GSK1398471]", "%Inh": 20}
{"smiles": "COc1ccc2cc(-c3nc(-c4ccccc4C(C)C)[nH]c3-c3ccncc3)ccc2c1", "note": "[SB-660566]", "%Inh": 0}
{"smiles": "O=C1NC(=O)C(c2ccc(Cl)cc2)=C1Nc1cccc(Cl)c1", "note": "[SB-317651]", "%Inh": 0}
{"smiles": "CC(C)c1cc(-c2ccc3c(N)n[nH]c3c2)nc(N)n1", "note": "[GSK2250882]", "%Inh": 26}
{"smiles": "Cc1c(Cn2c3ccccc3n3c(=O)cc(N4CCOCC4)nc23)cccc1C(F)(F)F", "note": "[GSK2306394]", "%Inh": 2}
{"smiles": "COC(=O)C(Cc1ccccc1)NC(=O)NC1CCN(c2ccnc(Nc3ccc(F)cc3)n2)C1", "note": "(stereo not drawn) [GSK1379714]", "%Inh": 11}
{"smiles": "CS(=O)(=O)Cc1ccc(Nc2nccc(-c3c(-c4cccc(NC(=O)C5CCCCC5)c4)nn4ncccc34)n2)cc1", "note": "[GSK350559]", "%Inh": 31}
{"smiles": "Nc1nccc(-c2c(-c3ccc(F)cc3)ncn2C2CCN(Cc3ccccc3)CC2)n1", "note": "[SB-219980]", "%Inh": 0}
{"smiles": "CC(C)c1ccc(O)cc1Nc1ccnc2ccc(C(F)(F)F)cc12", "note": "[GW482059]", "%Inh": 3}
{"smiles": "CNc1nc(-c2ccc3c(N)n[nH]c3c2)cc(N2C[C@@H](C(=O)NC3CCCCC3)OC[C@H]2C)n1", "note": "[GSK2375584]", "%Inh": 18}
{"smiles": "CCn1c(-c2ccccc2)nc2cnccc21", "note": "[SB-733416]", "%Inh": 0}
{"smiles": "CCCCc1nn2ncccc2c1-c1ccnc(NC2CC2)n1", "note": "[GW684374]", "%Inh": 0}
{"smiles": "Nc1cccc(-c2ccc3c(N)n[nH]c3c2)n1", "note": "[GSK2192730]", "%Inh": 34}
{"smiles": "CS(=O)(=O)CCNCc1nc(-c2ccc3ncnc(Nc4ccc(OCc5ccccc5)c(Cl)c4)c3c2)cs1.Cl", "note": "[GW582764]", "%Inh": 0}
{"smiles": "COc1cccc(NC(=O)Nc2ccc(C)c(-c3ccc(C(=O)Nc4ccncc4)cc3)c2)c1", "note": "[GSK1398474]", "%Inh": 31}
{"smiles": "CC[C@@H]1CO[C@H](C(=O)Nc2ccccc2)CN1c1cc(-c2ccc3c(N)n[nH]c3c2)nc(NC)n1", "note": "[GSK2376236]", "%Inh": 22}
{"smiles": "COc1ccc(CSc2nnc(-c3ccc4nccn4c3)o2)cc1C(F)(F)F", "%Inh": 0}
{"smiles": "Nc1ncnc2occ(-c3ccc4c(c3)CCN4C(=O)Cc3cc(F)ccc3F)c12", "note": "[GSK2645446]", "%Inh": 9}
{"tested_on": "MYO3A", "conditions": "concentration: 1 μM, replicates: in singlicate; n = 1", "units": {"%Inh": "%"}}
{"smiles": "COc1ccc(Nc2nccc(N3CCC(NC(=O)C(C)c4ccc(Cl)cc4)CC3)n2)cc1", "note": "(stereo not drawn) [GSK1379812]", "%Inh": 24}
{"smiles": "CCc1ccc(-c2ccc3c(c2)-c2n[nH]cc2S(=O)(=O)N3C)cc1", "%Inh": 19}
{"smiles": "CC(=O)c1c(C)c2cnc(Nc3ccc(N4CCNCC4)cn3)nc2n(C2CCCC2)c1=O", "%Inh": 11}
{"smiles": "Cn1cncc1C(=O)NC1CCN(c2ccnc(Nc3ccc(F)cc3)n2)C1", "note": "(stereo not drawn) [GSK1379717]", "%Inh": 15}
{"smiles": "CNc1cc(-c2ccc3c(N)n[nH]c3c2)nc(N)n1", "note": "[GSK2224810]", "%Inh": 41}
{"smiles": "CN1c2ccc(-c3ccc(C(N)=O)cc3)cc2-c2[nH]ncc2S1(=O)=O", "%Inh": 0}
{"smiles": "COc1ccc(-c2coc3ccc(-c4nnc(C)o4)cc23)cc1", "%Inh": 0}
{"smiles": "Cc1ccc(NC(=O)Nc2ccccc2F)cc1-c1ccc(C(=O)Nc2ccncc2)cc1", "note": "[GSK1398477]", "%Inh": 19}
{"smiles": "O=C(Nc1n[nH]c2nc(-c3ccco3)c(Br)cc12)C1CCN(Cc2ccccc2)C1.O=C(O)[C@H](O)[C@@H](O)C(=O)O", "note": "(stereo not drawn) [SB-742034]", "%Inh": 17}
{"smiles": "FC(F)(F)c1ccccc1-c1cc(-c2c[nH]nc2-c2ccccn2)ccn1", "note": "[GW679396]", "%Inh": 10}
{"smiles": "COc1nccc(-c2c(-c3ccc(F)cc3)ncn2CCCN2CCOCC2)n1", "note": "[SB-282852]", "%Inh": 5}
{"smiles": "COc1cccc(CNC(=O)NC2CCN(c3ccnc(Nc4ccc(F)cc4)n3)C2)c1", "note": "(stereo not drawn) [GSK1379723]", "%Inh": 0}
{"smiles": "COC(=O)C(NC(=O)NC1CCN(c2ccnc(Nc3ccc(F)cc3)n2)C1)c1ccccc1", "note": "(stereo not drawn) [GSK1379712]", "%Inh": 0}
{"smiles": "CNCc1ccc2nc(NC(=O)c3ccc(C(C)(C)C)cc3)cn2c1", "%Inh": 2}
{"smiles": "Cc1ccc(NC(=O)Nc2ccc(Cl)cc2)cc1-c1ccc(C(=O)Nc2ccncc2)cc1", "note": "[GSK1398472]", "%Inh": 22}
{"smiles": "Cn1cncc1-c1cc2c(Nc3ccc(OCc4ccccc4)cc3)ncnc2cn1", "note": "[GW281179]", "%Inh": 10}
{"smiles": "Fc1ccc(-c2nc3n(c2-c2ccncc2)CCS3)cc1", "note": "[GI98581]", "%Inh": 12}
{"smiles": "COc1ccc(CSc2nnc(-c3ccc4ncsc4c3)o2)cc1C(F)(F)F", "%Inh": 15}
{"smiles": "Cc1ccc(NC(=O)Nc2ccccc2)cc1-c1ccc(C(=O)Nc2ccncc2)cc1", "note": "[GSK1398471]", "%Inh": 0}
{"smiles": "COc1ccc2cc(-c3nc(-c4ccccc4C(C)C)[nH]c3-c3ccncc3)ccc2c1", "note": "[SB-660566]", "%Inh": 0}
{"smiles": "O=C1NC(=O)C(c2ccc(Cl)cc2)=C1Nc1cccc(Cl)c1", "note": "[SB-317651]", "%Inh": 5}
{"smiles": "CC(C)c1cc(-c2ccc3c(N)n[nH]c3c2)nc(N)n1", "note": "[GSK2250882]", "%Inh": 9}
{"smiles": "Cc1c(Cn2c3ccccc3n3c(=O)cc(N4CCOCC4)nc23)cccc1C(F)(F)F", "note": "[GSK2306394]", "%Inh": 0}
{"smiles": "COC(=O)C(Cc1ccccc1)NC(=O)NC1CCN(c2ccnc(Nc3ccc(F)cc3)n2)C1", "note": "(stereo not drawn) [GSK1379714]", "%Inh": 0}
{"smiles": "CS(=O)(=O)Cc1ccc(Nc2nccc(-c3c(-c4cccc(NC(=O)C5CCCCC5)c4)nn4ncccc34)n2)cc1", "note": "[GSK350559]", "%Inh": 0}
{"smiles": "Nc1nccc(-c2c(-c3ccc(F)cc3)ncn2C2CCN(Cc3ccccc3)CC2)n1", "note": "[SB-219980]", "%Inh": 0}
{"smiles": "CC(C)c1ccc(O)cc1Nc1ccnc2ccc(C(F)(F)F)cc12", "note": "[GW482059]", "%Inh": 0}
{"smiles": "CNc1nc(-c2ccc3c(N)n[nH]c3c2)cc(N2C[C@@H](C(=O)NC3CCCCC3)OC[C@H]2C)n1", "note": "[GSK2375584]", "%Inh": 35}
{"smiles": "CCn1c(-c2ccccc2)nc2cnccc21", "note": "[SB-733416]", "%Inh": 28}
{"smiles": "CCCCc1nn2ncccc2c1-c1ccnc(NC2CC2)n1", "note": "[GW684374]", "%Inh": 23}
{"smiles": "Nc1cccc(-c2ccc3c(N)n[nH]c3c2)n1", "note": "[GSK2192730]", "%Inh": 15}
{"smiles": "CS(=O)(=O)CCNCc1nc(-c2ccc3ncnc(Nc4ccc(OCc5ccccc5)c(Cl)c4)c3c2)cs1.Cl", "note": "[GW582764]", "%Inh": 30}
{"smiles": "COc1cccc(NC(=O)Nc2ccc(C)c(-c3ccc(C(=O)Nc4ccncc4)cc3)c2)c1", "note": "[GSK1398474]", "%Inh": 0}
{"smiles": "CC[C@@H]1CO[C@H](C(=O)Nc2ccccc2)CN1c1cc(-c2ccc3c(N)n[nH]c3c2)nc(NC)n1", "note": "[GSK2376236]", "%Inh": 19}
{"smiles": "COc1ccc(CSc2nnc(-c3ccc4nccn4c3)o2)cc1C(F)(F)F", "%Inh": 2}
{"smiles": "Nc1ncnc2occ(-c3ccc4c(c3)CCN4C(=O)Cc3cc(F)ccc3F)c12", "note": "[GSK2645446]", "%Inh": 26}
